PubChem BioAssay
Where “and” joins values, the source holds several entries; their conditions need not be identical. Equal entries are not always repeated. Some structures have more than one record in an assay (separate samples or runs), and their calls can disagree. Calls of active or inactive are those of the source.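 The calls were made as follows, unless noted: active = thallium flux through the channel raised or lowered by more than 3 SD from vehicle-only wells, actives on both sides; inactive = the rest.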

Tests used:
[1] = tested on: Hepatitis C virus NS3 helicase; assay: blockers of NS3h binding to DNA – biochemical, fluorescence polarization, NIH Clinical Collection, primary screen (AID 743270; call rule not given here); settings: NS3 helicase binding to Cy5-dT15 DNA, stronger effect = higher value, concentration not given here
[2] = biological target: Single-stranded DNA-binding protein (Escherichia coli (strain K12)) (UniProt P0AGE0); assay: SSB-ssDNA binding inhibitors – biochemical, fluorescence polarization, NIH Clinical Collection, counter-screen for HCV NS3 helicase inhibitor project (AID 743271; in the data active = inhibition above about 28%); settings: E. coli SSB-DNA binding, stronger effect = higher value, concentration not given here
[3] = compounds distorting NS3 helicase fluorescence signal – biochemical, NIH Clinical Collection, artefact control for HCV NS3 helicase inhibitor project (AID 743272; call rule not given here;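 also: HCV NS3 helicase with a Cy5 labelled single stranded DNA probe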); settings: fluorescence interference counterscreen, HCV NS3 helicase assay; stronger effect = lower value
[4] = Wnt pathway potentiators raising nuclear beta-catenin – imaging, WNT3A-conditioned medium, mouse C2C12, NPC library, primary screen (AID 1117326; in the data active = nuclear beta-catenin stimulation mostly above about 4.2%, no sharp cut-off; inactive = mostly below about 10%); settings: stronger effect = higher value
[5] = stimulators of insulin release from INS-1E, primary screen, cell-based, 5 mM glucose, NPC library (AID 1117329;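 active = compound raises insulin release from rat beta cells at 5 mM glucose, no numeric limit stated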); settings: rat INS-1E insulin secretion, at 10 µM, stronger effect = higher value
[6] = growth inhibition of GSK3B-pretreated HCT116 cells – cell-based, CellTiter-Glo, 0.2 to 20 µM (AID 1117336;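 active = compounds lowering colon cancer cell viability after pretreatment blocking the GSK3B kinase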); settings: HCT116 viability after GSK3B inhibitor, at 20 µM, stronger effect = higher value
[7] = inhibition of endothelial tube formation, primary screen, imaging, VEGF stimulated, CD31 staining, tube area, NPC library (AID 1117340;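 active = compound that reduces growth-factor-driven endothelial tube area in a mixed cell culture, no cutoff stated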); settings: VEGF-stimulated ADSC/ECFC co-culture, at 10 µM, stronger effect = higher value
[8] = GLP1 release stimulators, primary, NCI-H716, NPC library (AID 1117341;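 active = compound raises GLP1 secretion from the human gut endocrine cells, with no numeric limit stated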); settings: NCI-H716 cells, at 10 µM, stronger effect = higher value
[9] = HCT116 colon cancer cell growth inhibition, primary screen, CellTiter-Glo luminescence, NPC library (AID 1117342;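 active = compounds that lower survival of HCT116 colon cancer cells in the luminescence readout, no numeric limit stated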); settings: at 20 µM (top of the series)
[10] = reduced SW480 viability measured with CellTiter-Glo, NPC library, primary (AID 1117343;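 active = compounds that lower viability of the colon cancer cells in the luminescence readout, with no numeric limit stated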); settings: CellTiter-Glo luminescence; at 20 µM (top of the series)
[11] = NPC library primary testing for decreased DLD-1 cell viability via CellTiter-Glo (AID 1117346;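 active = compounds that lower survival of DLD-1 colon cancer cells in the luminescence readout, no cutoff given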); settings: DLD-1 viability, CellTiter-Glo luminescence; at 20 µM (top of the series)
[12] = biological target: 6-phosphogluconate dehydrogenase, decarboxylating (Homo sapiens) (UniProt P52209); assay: inhibition of human phosphogluconate dehydrogenase – biochemical, recombinant enzyme, NADPH absorbance, primary screen (AID 1159550;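 active = at least 20% inhibition of 6-phosphogluconate dehydrogenase activity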); settings: recombinant 6PGD, NADPH absorbance 341 nm; at 10 µM; stronger effect = higher value
[13] = viability loss with induced miR-34 in A549 – imaging, A549 dox-inducible miR-34, nuclei and caspase counts, primary screen (AID 1347080;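 active = compounds whose cell count with miR-34 switched on is under 0.7 times the count with it off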); settings: A549 miR-34 inducible, Hoechst nuclei count, 48 h
[14] = biological target: NAD(+) hydrolase SARM1 (Homo sapiens) (UniProt Q6SZW1); assay: blocking NAD cleavage by SARM1 SAM-TIR – cell lysate, NAD-Glo luminescence (AID 1508614;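 active = compound whose remaining NAD level is above about 45 nM, limit read from the data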;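 also: higher remaining NAD means stronger inhibition of SARM1 NADase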); settings: SAM-TIR HEK293T lysate NADase, at 1 µM, stronger effect = higher value
[15] = biological target: Mitogen-activated protein kinase 7 (Homo sapiens) (UniProt Q13164); assay: Gal4-ERK5 driven luciferase induction – cell-based, HTS, primary screen (AID 1508626;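 active = luciferase signal above three times the same-plate solvent-only control wells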;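 also: luciferase driven by Gal4-ERK5 fusion binding five Gal4 sites before minimal TATA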); settings: HeLa Gal4-ERK5 transactivation, 18 h, at 5 µM, stronger effect = higher value
[16] = tested on: F380Y; assay: BK channel mutant inhibitors and activators – cell-based, U2OS BacMam, thallium flux, beta subunits, selectivity assay, profiling panel (AID 1259406); settings: U2OS BacMam BK variants, at 30 µM;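 also: initial slope of Thallos dye fluorescence rise after thallium is added; log ratio against the mean of 0.3% DMSO vehicle wells on the same plate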
[17] = tested on: F380Y/beta2Delta; assay: as above; settings: U2OS BacMam BK variants, at 30 µM
[18] = biological target: Calcium-activated potassium channel subunit alpha-1 (Homo sapiens) + Leucine-rich repeat-containing protein 26 (Homo sapiens) (UniProt Q12791+Q2I0M4); assay: as above; settings: U2OS BacMam BK variants, F380Y/Slo1WT/gamma1, at 30 µM
[19] = EMT-state selective cytotoxicity in co-culture – imaging, PC-3E GFP, TEM4-18 mCherry, primary screen (AID 1345086;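 active = compounds killing one labelled cell type while sparing the other, by normalised counts and ratio limits, not self-fluorescent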;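 as to all read-outs here: cells exposed to compound for 72 h before imaging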;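 as to red/green cell ratio (normalised): normalised mesenchymal count divided by normalised epithelial count so high means epithelial killing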); settings: PC-3E GFP / TEM4-18 mCherry co-culture, imaging cell counts, at 1 µM; for red/green cell ratio (normalised): actives lie on both sides, counts scaled to control wells, 1 = unselective
[20] = MELAS cybrid and Rieske KO viability enhancers – cell-based, MELAS cybrids, Rieske KO mouse fibroblasts, CellTiter-Glo, primary screen (AID 1508586;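 active = mean z-score across replicates of 1.96 or higher in either the MELAS or the Rieske mutant cell line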;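 also: z relative to plate mean and SD of compound and empty wells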); settings: low glucose
[21] = stronger effect = lower value, cell number ratio, induced over uninduced
[22] = measured here: relative caspase fold change +Dox/-Dox
[23] = measured here: total cells with miR-34 induction, stronger effect = lower value
[24] = measured here: total cells without miR-34 induction
[25] = measured here: epithelial PC-3E GFP cell survival
[26] = measured here: mesenchymal TEM4-18 mCherry cell survival
[27] = MELAS cybrid survival, CellTiter-Glo 48 h, stronger effect = higher value
[28] = Rieske KO mouse fibroblast survival, CellTiter-Glo 72 h

Sequence of Mitogen-activated protein kinase 7 (Homo sapiens) (Q13164 whole entry, looked up, the tested form may be a part): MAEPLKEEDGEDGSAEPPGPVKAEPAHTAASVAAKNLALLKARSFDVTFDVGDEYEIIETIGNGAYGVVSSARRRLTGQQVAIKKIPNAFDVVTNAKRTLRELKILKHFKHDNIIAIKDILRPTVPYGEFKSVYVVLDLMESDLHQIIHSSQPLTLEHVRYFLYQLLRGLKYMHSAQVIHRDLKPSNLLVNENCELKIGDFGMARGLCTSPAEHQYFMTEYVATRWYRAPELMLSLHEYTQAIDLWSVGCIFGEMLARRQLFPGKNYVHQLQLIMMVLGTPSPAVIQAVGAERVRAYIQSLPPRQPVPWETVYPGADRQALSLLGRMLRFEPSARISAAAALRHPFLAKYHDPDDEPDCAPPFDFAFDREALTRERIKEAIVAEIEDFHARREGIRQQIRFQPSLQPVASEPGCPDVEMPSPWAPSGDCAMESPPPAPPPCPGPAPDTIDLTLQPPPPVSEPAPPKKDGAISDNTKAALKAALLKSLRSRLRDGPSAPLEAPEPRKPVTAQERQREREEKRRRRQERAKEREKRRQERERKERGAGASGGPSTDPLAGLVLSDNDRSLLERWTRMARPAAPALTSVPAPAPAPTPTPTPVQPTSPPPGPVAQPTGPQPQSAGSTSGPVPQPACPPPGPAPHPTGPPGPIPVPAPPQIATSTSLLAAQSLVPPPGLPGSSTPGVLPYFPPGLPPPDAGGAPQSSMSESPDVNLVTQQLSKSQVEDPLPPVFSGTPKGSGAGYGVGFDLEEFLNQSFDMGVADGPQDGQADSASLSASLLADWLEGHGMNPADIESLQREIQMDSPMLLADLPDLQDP
Sequence of Calcium-activated potassium channel subunit alpha-1 (Homo sapiens) + Leucine-rich repeat-containing protein 26 (Homo sapiens) (Q2I0M4 whole entry, looked up, one chain of several): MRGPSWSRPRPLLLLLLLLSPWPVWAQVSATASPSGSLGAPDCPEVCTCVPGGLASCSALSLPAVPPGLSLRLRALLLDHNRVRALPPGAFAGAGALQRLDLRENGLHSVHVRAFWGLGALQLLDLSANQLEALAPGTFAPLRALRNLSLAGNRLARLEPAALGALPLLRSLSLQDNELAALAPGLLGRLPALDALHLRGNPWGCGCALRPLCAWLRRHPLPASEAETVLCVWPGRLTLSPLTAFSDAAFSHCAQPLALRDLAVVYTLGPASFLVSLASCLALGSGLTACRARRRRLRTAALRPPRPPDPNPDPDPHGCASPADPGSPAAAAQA
Sequence of 6-phosphogluconate dehydrogenase, decarboxylating (Homo sapiens) (P52209 whole entry, looked up): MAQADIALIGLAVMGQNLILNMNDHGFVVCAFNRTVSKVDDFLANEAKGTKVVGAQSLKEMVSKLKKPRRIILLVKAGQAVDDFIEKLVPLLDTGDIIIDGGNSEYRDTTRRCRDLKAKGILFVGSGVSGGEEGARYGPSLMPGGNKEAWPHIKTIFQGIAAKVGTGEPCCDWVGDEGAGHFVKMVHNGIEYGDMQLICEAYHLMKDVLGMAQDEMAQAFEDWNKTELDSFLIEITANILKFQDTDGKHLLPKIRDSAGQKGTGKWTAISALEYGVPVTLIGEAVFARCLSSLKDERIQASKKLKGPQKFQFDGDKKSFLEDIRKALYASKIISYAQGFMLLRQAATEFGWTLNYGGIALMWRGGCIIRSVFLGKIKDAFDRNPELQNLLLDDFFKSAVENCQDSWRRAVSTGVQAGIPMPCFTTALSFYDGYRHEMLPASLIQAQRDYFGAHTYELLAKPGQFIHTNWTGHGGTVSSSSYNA
Sequence of NAD(+) hydrolase SARM1 (Homo sapiens) (Q6SZW1 whole entry, looked up, the tested form may be a part): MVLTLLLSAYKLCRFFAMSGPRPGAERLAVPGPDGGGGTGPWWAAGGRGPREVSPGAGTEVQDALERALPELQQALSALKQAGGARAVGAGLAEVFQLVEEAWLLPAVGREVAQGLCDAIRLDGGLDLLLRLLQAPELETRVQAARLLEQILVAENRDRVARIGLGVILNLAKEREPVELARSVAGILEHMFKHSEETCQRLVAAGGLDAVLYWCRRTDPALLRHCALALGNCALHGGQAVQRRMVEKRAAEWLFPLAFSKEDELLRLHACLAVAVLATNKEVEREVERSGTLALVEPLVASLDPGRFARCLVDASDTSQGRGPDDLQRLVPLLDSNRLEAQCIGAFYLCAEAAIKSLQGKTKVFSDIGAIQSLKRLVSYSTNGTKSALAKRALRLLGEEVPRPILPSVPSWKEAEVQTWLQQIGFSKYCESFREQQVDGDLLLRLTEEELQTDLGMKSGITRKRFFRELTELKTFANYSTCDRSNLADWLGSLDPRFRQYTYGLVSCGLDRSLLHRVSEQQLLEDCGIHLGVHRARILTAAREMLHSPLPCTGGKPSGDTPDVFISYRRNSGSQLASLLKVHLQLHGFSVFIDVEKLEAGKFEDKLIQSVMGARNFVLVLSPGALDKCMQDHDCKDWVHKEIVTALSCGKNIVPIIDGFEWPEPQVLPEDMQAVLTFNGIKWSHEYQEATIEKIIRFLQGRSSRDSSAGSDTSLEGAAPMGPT

O[C@@H](c1cc(C(F)(F)F)nc2c(C(F)(F)F)cccc12)[C@H]1CCCCN1
inactive: inhibition [1] -7.73% | inhibition [2] -2% | fluorescence ratio [3] 0.96 | insulin secretion stimulation [5] 6.3% | GLP1 secretion stimulation [8] -1.8% | inhibition [12] 5.27% | fold change [13, 21] 1.59 | remaining NAD [14] 10 nM | luciferase signal [15] 64 AU
0.276: fold change [13, 22]
950: cell count [13, 23]
597: cell count [13, 24]
3.3%: nuclear beta-catenin stimulation ([4]; stimulation, at 2 µM)
active: nuclear beta-catenin stimulation ([4]; at 10 µM) 45% | viability decrease [6] 99.1% | tube area decrease [7] 108% | inhibition of viability [9] 99% | viability decrease (inhibition) [10] 102% | viability decrease (inhibition) [11] 101% | log fold change Tl+ flux [16] 0.333 | log fold change Tl+ flux [17] 0.541 | log fold change Tl+ flux [18] 0.167

C[C@]12CCC(=O)C=C1CC[C@@H]1[C@@H]2[C@@H](O)C[C@@]2(C)[C@H]1CC[C@]2(O)C(=O)COC(=O)CCC(=O)O
inactive: inhibition [1] -1.36% | inhibition [2] -0.48% | fluorescence ratio [3] 1 | nuclear beta-catenin stimulation ([4]; at 10 µM) 0.9% | insulin secretion stimulation [5] 1.4% | viability decrease [6] 0.2% | tube area decrease [7] 5.6% | GLP1 secretion stimulation [8] -1.5% | inhibition of viability [9] 6.6% | viability decrease (inhibition) [10] -13.6% | viability decrease (inhibition) [11] 13.1% | inhibition [12] 1.94% | fold change [13, 21] 0.985 | remaining NAD [14] 10 nM | luciferase signal [15] 96 AU | log fold change Tl+ flux [16] 0.0328 | log fold change Tl+ flux [17] 0.00491 | log fold change Tl+ flux [18] 0.0102
3%: nuclear beta-catenin stimulation ([4]; stimulation, at 2 µM)
7270: cell count [13, 24]
7160: cell count [13, 23]
1.65: fold change [13, 22]

CCCSc1ccc2nc(NC(=O)OC)[nH]c2c1
active: nuclear beta-catenin stimulation ([4]; at 10 µM) 49% | viability decrease [6] 87.3% | tube area decrease [7] 102% | inhibition of viability [9] 76% | viability decrease (inhibition) [10] 86.6% | viability decrease (inhibition) [11] 56.7% | luciferase signal [15] 368 AU
0.0317 and -0.672 and 1.64: z-score [20, 28]
24.2%: nuclear beta-catenin stimulation ([4]; stimulation, at 2 µM)
2.78 (active) and -2.05 (inactive): z-score [20, 27]
0.26: normalised cell number [19, 25]
0.24: normalised cell number [19, 26]
inactive: inhibition [1] -2.27% | inhibition [2] -1.24% | fluorescence ratio [3] 1.01 | insulin secretion stimulation [5] -1% | GLP1 secretion stimulation [8] 0.9% | inhibition [12] -6.38% | red/green cell ratio (normalised) [19] 0.93 | remaining NAD [14] 10 nM | log fold change Tl+ flux [16] -0.0721 | log fold change Tl+ flux [17] 0.0117 | log fold change Tl+ flux [18] -0.0345

Cc1cccc(CN2CCN(C(c3ccccc3)c3ccc(Cl)cc3)CC2)c1 (configuration not stated)
inactive: inhibition [1] -3.18% | inhibition [2] 7.91% | fluorescence ratio [3] 0.96 | nuclear beta-catenin stimulation ([4]; at 10 µM) 5.6% | insulin secretion stimulation [5] -1.7% | tube area decrease [7] 33.4% | GLP1 secretion stimulation [8] -2.1% | inhibition [12] -14.5% | fold change [13, 21] 0.91 and 0.869 and 0.905 | z-score [20, 27] -0.845 | remaining NAD [14] 10 nM | luciferase signal [15] 96 AU | log fold change Tl+ flux [16] 0.0137 | log fold change Tl+ flux [17] 0.0401 | log fold change Tl+ flux [18] -0.0345
2.01 and 1.32 and 1.69: fold change [13, 22]
8220 and 9250 and 10600: cell count [13, 23]
9040 and 10700 and 11700: cell count [13, 24]
active: viability decrease [6] 77.3% | inhibition of viability [9] 83.5% | viability decrease (inhibition) [10] 116% | viability decrease (inhibition) [11] 87.8%
-0.151: z-score [20, 28]
-0.6%: nuclear beta-catenin stimulation ([4]; stimulation, at 2 µM)

COc1ccc2cc(CCC(C)=O)ccc2c1
3.7%: nuclear beta-catenin stimulation ([4]; stimulation, at 2 µM)
-0.132 and -0.0567 and -0.121: z-score [20, 28]
active: viability decrease (inhibition) [11] -3.8% | log fold change Tl+ flux [16] -0.158 | log fold change Tl+ flux [17] -0.0818
1.12: normalised cell number [19, 25]
1.27: normalised cell number [19, 26]
inactive: inhibition [1] -1.36% | inhibition [2] 1.05% | fluorescence ratio [3] 0.99 | nuclear beta-catenin stimulation ([4]; at 10 µM) 5.3% | insulin secretion stimulation [5] 1.5% | viability decrease [6] -7.2% | tube area decrease [7] -5.2% | GLP1 secretion stimulation [8] 0.4% | inhibition of viability [9] -6.2% | viability decrease (inhibition) [10] 4.5% | inhibition [12] -24.5% | red/green cell ratio (normalised) [19] 1.14 | z-score [20, 27] -0.0447 and 0.0297 and 0.548 | remaining NAD [14] 10 nM | luciferase signal [15] 92 AU | log fold change Tl+ flux [18] -0.0634

Cc1ccc(O)c([C@H](CCN(C(C)C)C(C)C)c2ccccc2)c1
3.5%: nuclear beta-catenin stimulation ([4]; stimulation, at 2 µM)
inactive: inhibition [1] -4.36% | inhibition [2] 1.44% | fluorescence ratio [3] 0.97 | nuclear beta-catenin stimulation ([4]; at 10 µM) 0.8% | viability decrease [6] 35.6% | tube area decrease [7] -14% | GLP1 secretion stimulation [8] 8.3% | inhibition of viability [9] 44.4% | viability decrease (inhibition) [11] -2.4% | inhibition [12] -2.71% | z-score [20, 27] -0.175 | luciferase signal [15] 64 AU | log fold change Tl+ flux [17] 0.0454 | log fold change Tl+ flux [18] 0.0595
active: insulin secretion stimulation [5] 30.8% | viability decrease (inhibition) [10] 69.7% | log fold change Tl+ flux [16] 0.149
0.484: z-score [20, 28]

C[C@H](CCC(=O)O)[C@H]1CC[C@H]2[C@@H]3C(=O)C[C@@H]4CC(=O)CC[C@]4(C)[C@H]3CC(=O)[C@]12C
9210: cell count [13, 23]
0.185: z-score [20, 28]
1.51: fold change [13, 22]
inactive: inhibition [1] 3.28% | inhibition [2] 2.76% | fluorescence ratio [3] 0.9 | nuclear beta-catenin stimulation ([4]; at 10 µM) -0.3% | insulin secretion stimulation [5] 1.3% | viability decrease [6] -1% | tube area decrease [7] 15.1% | GLP1 secretion stimulation [8] 0.2% | inhibition of viability [9] -5.2% | viability decrease (inhibition) [10] 5.6% | viability decrease (inhibition) [11] -16% | inhibition [12] -0.558% and -4.79% | fold change [13, 21] 0.903 | z-score [20, 27] 1.02 | remaining NAD [14] 10 nM | luciferase signal [15] 100 AU and 64 AU | log fold change Tl+ flux [16] -0.0147 | log fold change Tl+ flux [17] 0.00244 | log fold change Tl+ flux [18] -0.0617
0%: nuclear beta-catenin stimulation ([4]; stimulation, at 2 µM)
10200: cell count [13, 24]
